PubChem BioAssay (Tox21)
Values joined by “and” are separate entries in the source; they are usually repeats but may differ in a detail not shown here. Equal entries are not always repeated. Inconclusive results are not listed. Entries that show only a call come without a potency. Some compounds were tested as several samples or in several runs, with calls that do not always agree. Active and inactive are the calls of the source. Calls follow the shape of the dose curve; as a rule, active = well fitted curve in the direction sought with a large enough effect in the repeat runs; inconclusive = weak or mixed curves; inactive = no such curve, though single readings can be large; an effect the other way counts as inactive or inconclusive.

What was measured:
[1] = A CellTox Green Cytotoxicity Assay to monitor cytotoxicity in HEK293 cells - 32 hour (AID 1224881); also: nearly all actives have a fitted effect of over 40% in size; also: potency is read from the fitted curve at half-maximal effect
How it was run: (§1)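 Each value comes from one timepoint of a single continuous run in which HEK293 cells with CellTox Green were exposed to compound for up to 40 h at 37 C, dye fluorescence rising with cell death.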

[2] = A CellTox Green Cytotoxicity Assay to monitor cytotoxicity in HepG2 cells - 0 hour (AID 1224882); also: nearly all actives have a fitted effect of over 35% in size; also: potency is read from the fitted curve at half-maximal effect
How it was run: (§2)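 Continuous culture of HepG2 cells with a membrane-impermeant DNA dye; rising fluorescence marks dead cells. Compound exposure lasted up to 40 h at 37 C, with reads every 8 h from 0 h.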

[3] = A CellTox Green Cytotoxicity Assay to monitor cytotoxicity in HepG2 cells - 32 hour (AID 1224883); also: nearly all actives have a fitted effect of over 50% in size; also: potency is read from the fitted curve at half-maximal effect
How it was run: as §2

[4] = A CellTox Green Cytotoxicity Assay to monitor cytotoxicity in HEK293 cells - 8 hour (AID 1224884); also: nearly all actives have a fitted effect of over 35% in size; also: potency is read from the fitted curve at half-maximal effect
How it was run: as §1

[5] = qHTS RealTime-Glo MT Cell Viability Assay in HepG2 cells - 16 hour (AID 1224885); also: nearly all actives have a fitted effect of over 50% in size; also: potency is read from the fitted curve at half-maximal effect
How it was run: (§3)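 HepG2 suspension premixed with RealTime-Glo reagents is plated at 600 cells per well and left 5 h at 37 C/5% CO2. Compounds in DMSO then go in, and bioluminescence reflecting viable cell number is recorded over 40 h.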

[6] = qHTS RealTime-Glo MT Cell Viability Assay in HEK293 cells - 24 hour (AID 1224886); also: nearly all actives have a fitted effect of over 50% in size; also: potency is read from the fitted curve at half-maximal effect
How it was run: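 Reads taken at 0, 8, 16, 24, 32 and 40 h from the same wells. HEK293 cells (600/well) carried RealTime-Glo reagents from seeding, with compound added after a 5 h settle at 37 C.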

[7] = qHTS RealTime-Glo MT Cell Viability Assay in HEK293 cells - 8 hour (AID 1224887); also: nearly all actives have a fitted effect of over 50% in size; also: potency is read from the fitted curve at half-maximal effect
How it was run: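 qHTS format; HEK293 cells with NanoLuc/prosubstrate reagent, 37 C/5% CO2 for 5 h pre-dosing; compounds 23 nL in DMSO; luminescence at each time point reflects viable cells.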

[8] = A CellTox Green Cytotoxicity Assay to monitor cytotoxicity in HEK293 cells - 16 hour (AID 1224888); also: nearly all actives have a fitted effect of over 35% in size
How it was run: as §1

[9] = qHTS RealTime-Glo MT Cell Viability Assay in HepG2 cells - 0 hour (AID 1224889); also: nearly all actives have a fitted effect of over 50% in size
How it was run: as §3

[10] = A CellTox Green Cytotoxicity Assay to monitor cytotoxicity in HepG2 cells - 8 hour (AID 1224890); also: nearly all actives have a fitted effect of over 45% in size; also: potency is read from the fitted curve at half-maximal effect
How it was run: as §2

| SMILES | Potency [1] | Potency [2] | Potency [3] | Potency [4] | Potency [5] | Potency [6] | Potency [7] | Potency [8] | Potency [9] | Potency [10] |
| --- | --- | --- | --- | --- | --- | --- | --- | --- | --- | --- |
| N[C@@H](Cc1c[nH]c2ccccc12)C(=O)O | inactive | inactive | inactive | inactive | inactive | inactive | inactive | inactive | inactive | inactive |
| CN(C)C=O | inactive | inactive | inactive | inactive | inactive | inactive | inactive | inactive | inactive | inactive |
| CC1=C(/C=C/C(C)=C/C=C/C(C)=C/C(=O)O)C(C)(C)CCC1 | inactive | inactive | inactive | inactive | inactive | inactive | inactive | inactive | inactive | inactive |
| CC(=O)/C=C/C1=C(C)CCCC1(C)C | inactive | inactive | inactive | inactive | inactive | – | inactive | inactive | inactive | inactive |
| CCN(CC)CCOC(=O)c1ccc(N)cc1 | inactive | inactive | inactive | inactive | inactive | inactive | inactive | inactive | inactive | inactive |
| C=CCOC(=O)CC(C)C | inactive | inactive | inactive | inactive | inactive | inactive | inactive | inactive | inactive | inactive |
| CC(C)(C)NCC(O)c1ccc(O)c(CO)c1 (stereo not given) | inactive | inactive | inactive | inactive | inactive | inactive | inactive | inactive | inactive | inactive |
| O=c1cc[nH]c(=O)[nH]1 | inactive | inactive | inactive | inactive | inactive | – | inactive | inactive | inactive | inactive |
| COc1cc2c(c(OC)c1OC)-c1ccc(OC)c(=O)cc1[C@@H](NC(C)=O)CC2 | inactive | inactive | 60.9 µM (active) and inactive | inactive | inactive | inactive | inactive | inactive | inactive | inactive |
| O=C1CCCCCN1 | inactive | inactive | inactive | inactive | inactive | inactive | inactive | inactive | inactive | inactive |
| CCn1cc(C(=O)O)c(=O)c2ccc(C)nc21 | inactive | inactive | inactive | inactive | inactive | – | inactive | inactive | inactive | inactive |
| C/C=C/c1ccc(O)c(OC)c1 | inactive | inactive | inactive | inactive | inactive | inactive | inactive | inactive | inactive | inactive |
| Cc1ccc(O)c(-n2nc3ccccc3n2)c1 | inactive | inactive | inactive | inactive | inactive | inactive | inactive | inactive | inactive | inactive |
| COc1cc(O)c(C(=O)c2ccccc2)cc1S(=O)(=O)O | inactive | inactive | inactive | inactive | inactive | inactive | inactive | inactive | inactive | inactive |
| NCCNc1cccc2ccccc12 | inactive | inactive | 53.6 µM (active) and inactive | inactive | inactive | 48.9 µM (active) and 47.8 µM (active) and inactive | inactive | inactive | inactive | inactive |
| CCCCOCCOCCSC#N | inactive | inactive | inactive | inactive | inactive | – | inactive | inactive | inactive | inactive |
| NC(=O)OCC(COC(N)=O)c1ccccc1 | inactive | inactive | inactive | inactive | inactive | inactive | inactive | inactive | inactive | inactive |
| CC(=O)c1ccc(S(=O)(=O)NC(=O)NC2CCCCC2)cc1 | inactive | inactive | inactive | inactive | inactive | – | inactive | inactive | inactive | inactive |
| COC(=O)c1ccc(C=O)cc1 | inactive | inactive | inactive | inactive | inactive | – | inactive | inactive | inactive | inactive |
| Nc1ccc(N=Nc2ccccc2)c(N)n1 | inactive | inactive | 31.1 µM (active) and 17.4 µM (active) | inactive | inactive | – | – | inactive | inactive | inactive |
| C=CC(=O)NC(C)(C)CS(=O)(=O)O | inactive and 43.6 µM (active) | inactive and 27.5 µM (active) | inactive and 24.5 µM (active) | inactive and 43.6 µM (active) | inactive | – | inactive | – | inactive | inactive and 38.9 µM (active) |
| CCCCOC(=O)CCCCCCCCC(=O)OCCCC | inactive | inactive | inactive | inactive | inactive | – | inactive | inactive | inactive | inactive |
| Cc1cnc(NC(=O)C2=C(O)c3ccccc3S(=O)(=O)N2C)s1 | inactive | inactive | inactive | inactive | inactive | – | inactive | inactive | inactive | inactive |
| CCCCC/C(C=O)=C\c1ccccc1 | inactive | inactive | inactive | inactive | inactive | – | inactive | inactive | inactive | inactive |

| SMILES | Potency [1] | Potency [2] | Potency [3] | Potency [4] | Potency [5] | Potency [6] | Potency [7] | Potency [8] | Potency [9] | Potency [10] |
| --- | --- | --- | --- | --- | --- | --- | --- | --- | --- | --- |
| COC(=O)c1ccc(O)cc1 | inactive | inactive | inactive | inactive | – | – | – | inactive | – | inactive |
| Oc1cccc(O)c1 | inactive | inactive | inactive | inactive | inactive | – | inactive | inactive | inactive | inactive |
| CC1(C)O[C@@H]2[C@@H](CO[C@@]3(COS(N)(=O)=O)OC(C)(C)O[C@@H]23)O1 | inactive | inactive | inactive | inactive | inactive | – | inactive | inactive | inactive | inactive |
| CCN1CCCC1=O | inactive | inactive | inactive | inactive | inactive | – | inactive | inactive | inactive | inactive |
| OC[C@@H](O)[C@@H](O)[C@H](O)[C@H](O)CO | inactive | inactive | inactive | inactive | inactive | – | inactive | inactive | inactive | inactive |
| NC(=O)N1c2ccccc2C=Cc2ccccc21 | inactive | inactive | inactive | inactive | inactive | – | inactive | inactive | inactive | inactive |
| NC(=O)N/N=C/c1ccc([N+](=O)[O-])o1 | inactive | inactive | inactive | inactive | inactive | – | inactive | inactive | inactive | inactive |
| N[C@@H](Cc1c[nH]c2ccc(O)cc12)C(=O)O | inactive | inactive | inactive | inactive | inactive | – | inactive | inactive | inactive | inactive |
| C=C(C)C(N)=O | inactive | inactive | inactive | inactive | inactive | – | inactive | inactive | inactive | inactive |
| CO[C@H]1C=CO[C@@]2(C)Oc3c(C)c(O)c4c(O)c(c(/C=N/N5CCN(C)CC5)c(O)c4c3C2=O)NC(=O)/C(C)=C\C=C[C@H](C)[C@H](O)[C@@H](C)[C@@H](O)[C@@H](C)[C@H](OC(C)=O)[C@@H]1C | inactive | inactive | inactive | inactive | 12.4 µM (active) | – | 2.77 µM (active) and 988 nM (active) and 10.7 µM (active) | inactive | inactive | inactive |
| CC1=NN(c2ccccc2)C(=O)C1 | inactive | inactive | inactive | inactive | inactive | – | inactive | inactive | inactive | inactive |
| CC(=O)OC/C=C(C)/C=C/C=C(C)/C=C/C1=C(C)CCCC1(C)C | inactive | inactive | inactive | inactive | inactive | – | inactive | inactive | inactive | inactive |
| c1ccc2[nH]c(-c3cscn3)nc2c1 | inactive | inactive | inactive | inactive | inactive | – | inactive | inactive | inactive | inactive |
| Cc1cccc(Nc2cc(Cl)nc(SCC(=O)O)n2)c1C | inactive | inactive | inactive | inactive | inactive | – | inactive | inactive | inactive | inactive |
| CCCCOCCOCCOC(C)=O | inactive | inactive | inactive | inactive | inactive | – | inactive | inactive | inactive | inactive |
| O=C(O)CCCCC1CCSS1 (stereo not given) | inactive | inactive | inactive | inactive | inactive | – | inactive | inactive | inactive | inactive |
| COC(=O)C1CCC(C(=O)OC)CC1 (stereo not given) | inactive | inactive | inactive | inactive | inactive | – | inactive | inactive | inactive | inactive |
| CCCCCCCC(=O)OCC(O)CO (stereo not given) | inactive | inactive and 26.8 µM (active) | inactive | inactive | inactive | – | inactive | inactive | inactive | inactive |
| CCCCNC(=O)NS(=O)(=O)c1ccc(N)cc1 | inactive | inactive | inactive | inactive | inactive | – | inactive | inactive | inactive | inactive |
| OCCCc1ccccc1 | inactive | inactive | inactive | inactive | inactive | – | inactive | inactive | inactive | inactive |
| COCC(C)N (stereo not given) | inactive | inactive | inactive | inactive | inactive | – | inactive | inactive | inactive | inactive |
| O=C(O)CN(CC(=O)O)CC(=O)O | inactive | inactive | inactive | inactive | inactive | – | inactive | inactive | inactive | inactive |
| CC(=O)CCC(C)C | inactive and 34.7 µM (active) | inactive and 38.9 µM (active) | inactive and 38.9 µM (active) | inactive and 38.9 µM (active) | inactive | – | inactive | – | inactive | inactive and 43.6 µM (active) |
